Only some compounds are listed: those with a hit (about 11% of all), similar ones and a draw of the others.
JMJD2A Tudor: blocks the human JMJD2A Tudor domain; O75164; AlphaScreen JMJD2A-Tudor / H3K4me3 peptide binding; Potency, µM (series often up to 114 µM), for the others: at the highest dose activity change, negative = inhibition, usual class: inhibitors; hit rate 4.4% among 390,000; also: % is scaled to controls: 0 for no effect and ±100 for the full control effect; nearly all actives have a fitted effect of over 50% in size
G9a block: G9a (human) methyltransferase inhibition; Potency, µM (doses to about 102 µM), for inactives: at the top dose activity, negative = inhibition, usual class: inhibitors; G9a H3K9 monomethylation, AlphaScreen, 2 h; hit rate 8.8% among 350,000; Q96KQ7; AID 504332; also: % is scaled to controls: 0 for no effect and ±100 for the full control effect; nearly all actives have a fitted effect of over 75% in size
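Chemiluminescent proximity detection of H3K9 monomethylation, read after 10 min bead incubation in the dark. Reaction: 20 nM G9a, 500 nM biotin-H3K9 peptide, 20 uM SAM cofactor, 2 h, room temperature, following 15 min enzyme-compound preincubation.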
HP1b binding inh: inhibitors of HP1-beta chromodomain binding to methylated histone tails | P83916 | Potency, µM (series often up to 114 µM), without a hit: at the top dose activity change, negative = inhibition, actives largely listed as inhibitors | AlphaScreen HP1-beta / biotin-H3K9me3 peptide binding | hit rate 0.56% among 390,000; also: nearly all actives have a fitted effect of over 70% in size
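Compound inhibition of the preformed complex between 50 nM HP1-beta and 50 nM biotinylated H3K9me3 peptide was read by AlphaScreen. Buffer was PBS pH 7.4 with 0.01% Tween-20. Incubations ran 30 min at room temperature, with 10 ug/mL donor/acceptor beads.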
BAZ2B inh: BAZ2B (human) inhibition; Q9UIF8; AlphaScreen BAZ2B-H3K14Ac peptide displacement; Potency, µM (doses to about 114 µM), for inactives: top-dose activity change, negative = inhibition, actives largely listed as inhibitors; hit rate 4.4% among 360,000; also: % is scaled to controls: 0 for no effect and ±100 for the full control effect; nearly all actives have a fitted effect of over 60% in size
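AlphaScreen luminescence quantifies BAZ2B engagement of H3K14Ac peptide; the protein and biotinylated peptide are both at 50 nM final, buffer PBS pH 7.4 with 0.01% Tween-20, all steps at room temperature.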
PLK1 PBD inh: PLK1 (human) polo-box domain binding inhibition; P53350; Plk1 PBD binding of FITC phosphopeptide, fluorescence polarization; Potency, µM, for the others: max response, negative = inhibition, usual class: inhibitors; hit rate 2.8% among 360,000; also: series mostly up to about 57 µM; % is scaled to controls: 0 for no effect and ±100 for the full control effect; nearly all actives have a fitted effect of over 65% in size
Target sequence (P53350 whole entry, looked up, the tested form may be a part): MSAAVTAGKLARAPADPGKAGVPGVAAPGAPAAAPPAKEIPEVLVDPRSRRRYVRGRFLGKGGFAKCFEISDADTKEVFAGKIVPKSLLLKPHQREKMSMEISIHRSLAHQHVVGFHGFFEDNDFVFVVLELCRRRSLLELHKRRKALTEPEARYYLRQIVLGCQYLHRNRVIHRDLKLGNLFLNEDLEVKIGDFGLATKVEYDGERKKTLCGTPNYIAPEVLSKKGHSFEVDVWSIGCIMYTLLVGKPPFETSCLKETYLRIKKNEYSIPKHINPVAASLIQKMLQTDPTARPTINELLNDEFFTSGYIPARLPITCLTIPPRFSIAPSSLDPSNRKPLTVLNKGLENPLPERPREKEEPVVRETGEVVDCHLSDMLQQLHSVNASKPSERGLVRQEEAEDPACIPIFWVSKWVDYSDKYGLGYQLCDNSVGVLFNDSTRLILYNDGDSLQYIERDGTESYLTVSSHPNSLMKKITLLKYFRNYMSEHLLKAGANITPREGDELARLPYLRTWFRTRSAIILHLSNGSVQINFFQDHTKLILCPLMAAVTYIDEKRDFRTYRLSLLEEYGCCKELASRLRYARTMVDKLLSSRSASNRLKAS
VDR inh: blocks the human vitamin D receptor. P11473. VDR-SRC2-3 peptide fluorescence polarization, 2 h. Potency, µM, without a hit: max response, negative = inhibition, usual class: inhibitors. hit rate 0.93% among 400,000; also: % is scaled to controls: 0 for no effect and ±100 for the full control effect
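Two reagent solutions held at 4 deg C in the dark were dispensed, compounds pinned at 23 nl, and the mixture incubated 2 h at room temperature. Read-out: fluorescence polarization of VDR–SRC2-3 peptide binding.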
The depositor's hits bear a star; ? = inconclusive; · = not tested or not shown; [ ] = dose if it differs, or a comment. Calls follow the shape of the dose curve; as a rule, active = well fitted curve in the direction sought with a large enough effect; inconclusive = small, poorly fitted or top-dose-only effect, or another doubt; inactive = no such curve, though single readings can be large; an effect the other way counts as inactive or inconclusive. Potency is read from the fitted curve at half-maximal effect.

SMILES	JMJD2A Tudor	G9a block	HP1b binding inh	BAZ2B inh	PLK1 PBD inh	VDR inh
CC(C)Cc1ccc(CN2CCCC(NC(=O)CCN3CCCO3)C2)cc1 (stereo not drawn)	-25%	79µM*	11%	-32%	-11%	-5%
COc1cc(OC)c(CN2CCC(Cc3ccccc3)CC2)cc1Br	25µM*	·	0%	56µM*	-5%	-12%
CCCCn1c(N)c(N(CCOC)C(=O)C(C)Oc2ccc(Cl)cc2)c(=O)[nH]c1=O (stereo not drawn)	-12%	?	24%	-3%	-7%	14%
COc1ccc(C(C)=O)cc1COC(=O)CCNS(=O)(=O)c1ccc(C)cc1	-10%	50µM*	-1%	8%	?	-9%
O=S(=O)(c1cccc2nsnc12)N1CCN(C/C=C/c2ccccc2)CC1	?	?	-24%	?	-1%	-8%
Cc1ccc(Cl)c(OCC(=O)OCC(=O)NC2CCCc3ccccc32)c1 (stereo not drawn)	-12%	10%[59 µM]	71%	-8%	1%	15%
CCc1ccc(OCCCCN(C)Cc2ccccc2)cc1	14µM*	·	?	?	-8%	-20%
CCC(Sc1nc2ccccc2c2nc(CCc3c(C)n[nH]c3C)nn12)C(=O)Nc1ccc(F)cc1 (stereo not drawn)	-15%	0%[59 µM]	31%	-3%	·	3%
O=C(CSc1nc(-c2cccc(Cl)c2)nc2cc(=O)[nH]n12)Nc1ccccc1	?	-7%[59 µM]	-1%	56µM*	·	-1%
Nc1ccc(CNc2ncn[nH]2)cc1	-6%[11.4 µM]	-11%[59 µM]	-13%	2%	24µM*	?
Cc1cc(C)c(NC(=O)CSC2=Nc3ccccc3C3=NC(CC(=O)NCc4cccs4)C(=O)N23)c(C)c1 (stereo not drawn)	-17%	-24%[59 µM]	9%	?	·	-13%
CN(C)CCNC(=O)COc1cccc(Cl)c1	-6%[57.1 µM]	22µM*	3%	?	-14%	-2%
O=C(COC(=O)C(Cc1ccccc1)NC(=O)c1ccc(Cl)cc1)c1ccc(Cl)cc1 (stereo not drawn)	-23%	3%[59 µM]	19%	1%	11µM*	-4%
CCOC(=O)N1CCN(S(=O)(=O)c2ccc(C(=O)NNc3nc4cc(C)cc(C)c4s3)cc2)CC1	?	50µM*	-12%	?	-5%	-1%
O=C(O)c1ccc(-c2nc(-c3ccccc3)cs2)cc1	-17%	-2%	24%	1%	-14%	6%
COc1ccc(Cc2c(-c3ccco3)nc3c(C)cc(Br)cn23)c(C)c1	·	·	·	·	-9%	·
O=C(O)c1cccc(-n2cccc2/C=N/O)c1	32µM*	?	?	45µM*	?	7%
CC1=C/C(=C\c2ccc3c(c2)OCO3)C(=O)S1	?	25µM*	-11%	?	-21%	-12%
CC(C)CCNC(=O)c1cnc2sc(N3CCCCCC3)nn2c1=O	-7%	3%[59 µM]	49%	-16%	·	10%
CC(C)CCn1c(Sc2nc3ccccc3o2)nc2c1c(=O)[nH]c(=O)n2C	-9%	?	12%	-33%	-9%	-16%
COc1cc(OC)c2ccc(=O)oc2c1C(CC(=O)N1CCN(c2ccccc2)CC1)c1ccc2c(c1)OCO2 (stereo not drawn)	40µM*	13%[12.7 µM]	-27%	40µM*	-18%	0%
CN(C)/N=C/C=C1\CCC/C(=C\c2ccc(F)c(F)c2)C1=O	?	?	?	40µM*	-10%	?
O=C(c1ccccc1)N1CCN(CCc2ccccn2)CC1	-13%	21%	47%	3%	0%	23%
Cc1ccnc(SCC(=O)c2cccc([N+](=O)[O-])c2)n1	-6%	22µM*	32%	-26%	-6%	-19%
COc1cccc(OCc2nnc(SCC(=O)N3c4ccccc4Sc4ccc(Cl)cc43)o2)c1	8%	28µM*	-17%	-6%	?	?
SMILES	JMJD2A Tudor	G9a block	HP1b binding inh	BAZ2B inh	PLK1 PBD inh	VDR inh
COc1ccc(NC(=O)C2CCCN(S(=O)(=O)c3ccc(F)cc3)C2)cc1 (stereo not drawn)	-2%	7%[59 µM]	34%	-2%	·	-5%
Nc1sc(-c2ccccc2)cc1C(=O)NCCc1c[nH]c2ccccc12	·	·	·	·	1%	·
COc1cccc(CC(=O)N[C@@H](CCSC)c2nc3ccccc3[nH]2)c1	-26%	-33%	17%	-27%	-23%	-13%
CCC(=O)c1ccc(OCC(=O)Nc2nc(-c3cccnc3)cs2)cc1	?	40µM*	6%	-10%	?	-3%
CCc1ccccc1Nc1cc(C(=O)NC2CCC(C)CC2)c2ccccc2n1 (stereo not drawn)	-4%	0%[59 µM]	45%	·	·	-6%
Cc1ccc(N2C(=O)N(CC(=O)N3CCOCC3)C(=O)C2C)cc1 (stereo not drawn)	-2%	-7%[59 µM]	18%	-16%	-10%	-15%
Cc1cccc(N2CC(C(=O)Nc3nnc(SCCN4CCOCC4)s3)CC2=O)c1 (stereo not drawn)	-36%	?	5%	7%	-28%	-12%
Cc1nn(-c2ccccc2)c(C)c1NC(=O)COC(=O)CCOc1ccccc1	-8%	-9%[0.501 µM]	23%	-26%	0%	0%
COc1ccc(C(=O)C=Cc2cccs2)c(O)c1	45µM*	·	?	·	-3%	?
C#CCOCCOCCOCCNc1nc(N2CCN(C(=O)[C@H]([C@@H](C)CC)n3cc([C@@H](N)Cc4ccc(O)cc4)nn3)CC2)nc(N2CCN(C(=O)[C@H](CCCCN)n3cc([C@@H](N)CO)nn3)CC2)n1	·	?	·	50µM*	·	·
Cc1ccc(-c2c3c(=O)n(C)c(=O)n(C)c3c3c(C(F)(F)F)nc4ccccc4n23)cc1	22%	48%[59 µM]	92%	20%	·	-17%
Cc1cc(Cl)ccc1NC(=O)c1cccc(NC(=O)N2CCSc3ncccc32)c1	-14%	?	33%	-23%	·	5%
COc1cc(Cl)c(NC(=O)CN(C)S(=O)(=O)c2ccc3[nH]c4c(c3c2)CCCC4)c(OC)c1	?	?	9%	-25%	·	6%
Cc1cc(C)c2c(c1)C1C=CCC1C(C(=O)O)N2 (stereo not drawn)	20µM*	·	20µM*	·	·	?
Cc1ccc(CN(Cc2ccco2)c2cnc(S(C)(=O)=O)nc2C(=O)Nc2ccc(Br)cc2)o1	-20%	-4%[59 µM]	21%	?	·	0%
COc1cccc2cc(C(=O)N3CCC(C)CC3)c(=O)oc12	-9%	50µM*	48%	-5%	-24%	-17%
Cc1ccc(C2NC(=O)c3c(sc4c3CCN(C)C4)N2)s1 (stereo not drawn)	?	?	-31%	-30%	-16%	?
O=C(O)CCn1cc(/C=C/C(=O)c2ccc(Cl)cc2)c(-c2ccc(Br)cc2)n1	-35%	79µM*	3%	-35%	?	40µM*
Cc1cccc(NC(=O)CN2CCN(CC(=O)Nc3cccc(C)c3)CC2)c1	-17%	50µM*	17%	6%	-2%	-6%
CCCCc1cc(=O)oc2cc(OCC(=O)NCCN3CCOCC3)ccc12	-14%	16%	25%	?	-10%	16%
COC(=O)c1ccccc1NC1=C/C(=N\S(=O)(=O)c2cccs2)c2ccccc2C1=O	4µM*	1.8µM*	7.1µM*	1.4µM*	19µM*	?
CCCNc1[nH]c(=O)n(C)c(=O)c1N=O	50µM*	40µM*	0%	-38%[57.1 µM]	-1%	7%

Bioassay records as filed in PubChem.
